In the library only some 2.1% were active in any assay of this set; here they are far more common.
TDP43 rescue – rescues yeast growth from TDP-43 toxicity; TDP-43 expressing yeast growth rescue, BacTiter-Glo, 24 h; Potency, µM (top dose mostly 46.1 µM), hits mostly activators; 1.8% of 410,000 active; further: nearly all actives have a fitted effect of over 50% in size
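Readout is BacTiter-Glo luminescence of cell growth, so inhibitors register as activators. TDP-43-expressing yeast at OD600=0.02 in galactose medium, after raffinose pregrowth to mid-log, were incubated with compound for 24 hr at 30 deg C.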
Abeta yeast res – compounds reversing amyloid beta toxicity in yeast; yeast expressing A-beta42, growth rescue, OD600, 48 h; response scale: 0% DMSO, 100% iron-clioquinol control; Potency, µM (series often up to 46.1 µM), actives largely listed as activators; 0.063% of 410,000 active; AID 1347071; further: nearly all actives have a fitted effect of over 55% in size
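Growth rescue measured by 600 nm absorbance after 48 h yeast culture at 30 C with compound. Values normalized between DMSO and an equimolar ferric chloride plus clioquinol control.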
aSyn rescue – alpha-synuclein toxicity inhibition in yeast; Potency, µM (doses to about 46.1 µM), usual class: activators; 0.14% of 370,000 active; Yeast expressing alpha-synuclein, growth rescue, BacTiter-Glo, 24 h; further: nearly all actives have a fitted effect of over 65% in size
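Galactose-induced alpha-syn yeast (OD600=0.02, raffinose-pregrown) + pinned cpd, 24 hr, 30 deg C; growth by BacTiter-Glo luminescence. Growth restoration scores as activation.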
FUS yeast rescue – FUS proteinopathy suppression in yeast; AID 1347120; Potency, µM (series often up to 76.6 µM), usual class: activators; 0.24% of 390,000 active; S. cerevisiae FUS-expressing, growth rescue, OD600, 24 h; further: nearly all actives have a fitted effect of over 55% in size
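Galactose (2%) drives FUS expression in yeast precultured in raffinose; seeding density OD 0.005. Test compounds incubated 24hr at 30C and 99% humidity before absorbance at 600 nm was measured.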
Numbers stand for hits; 0 = inactive; ? = inconclusive; - = no result given; [ ] = another dose, or the depositor's remark. The call rests on the fitted dose curve; in most records, active means well fitted curve in the direction sought with a large enough effect; inconclusive means small, poorly fitted or top-dose-only effect, or another doubt; inactive means no such curve, though single readings can be large; an effect the other way counts as inactive or inconclusive.

SMILES | TDP43 rescue | Abeta yeast res | aSyn rescue | FUS yeast rescue
C/C=C/c1ccc2c(c1)OCO2 | 0 | 0 | 0 | 0
COC(=O)C1=C(c2ccc(Cl)c(C(F)(F)F)c2)C[C@@H]2CC[C@H]1N2C(=O)NCCOc1ccc(OC)cc1 | 11.2µM | 0 | ? | ?
C[C@H](CCC(=O)O)[C@H]1CC[C@H]2[C@@H]3[C@H](O)C[C@@H]4C[C@H](O)CC[C@]4(C)[C@H]3CC[C@]12C | 22.4µM | 0 | 0 | ?
Cc1ccc2scc(N3CCN(C)CC3)c(=O)c2c1 | 0 | 0 | 0 | 0
Oc1ccc2c3c1O[C@H]1c4oc5ccccc5c4C[C@@]4(O)C(C2)N(CC2CC2)CCC314 (stereo not given in full) | - | - | 0 | -
C[C@]12CC[C@H]3C(=CCc4cc(O)ccc43)[C@@H]1CCC2=O | 10µM | 0 | 0 | 0
CCCNC(=O)N1[C@H]2CC[C@@H]1C(C(=O)OC)=C(c1ccc(Cl)c(C(F)(F)F)c1)C2 | 0 | ? | 0 | 0
c1ccc(C2c3ccccc3-n3nncc3CN2CC2CCCCC2)cc1 (stereo not given) | 15.8µM | 0 | 0 | 0
O=C1NCN(c2ccccc2)C12CCN(C(c1cccc3ccccc13)c1nnnn1Cc1ccccc1)CC2 (stereo not given) | 0 | 0 | 0 | ?
C[C@H](NC(=O)OCc1ccccc1)[P+](=O)O | - | - | - | 0
O=C1c2ccccc2-n2nncc2C2c3cc(Br)ccc3CCN12 (stereo not given) | 35.5µM | 0 | 0 | 0
Cc1cccc(-n2c(/C=C/c3ccccc3O)nc3ccccc3c2=O)c1 | 0 | 0 | - | 0
N#Cc1cc2c(nc1SCC(=O)Nc1ccc(F)c(Cl)c1)C1CCN2CC1 | 0 | 0 | 0 | 0
COC(=O)C1=C(c2ccc(-c3ccccc3)c(F)c2)C[C@@H]2CC[C@H]1N2C(=O)NC1CC1 | 20µM | 0 | 0 | 0
COC(=O)C1=C(c2cccc(OCc3ccccc3)c2)C[C@@H]2CC[C@H]1N2C(=O)NCc1ccc2[nH]ccc2c1 | 0 | 0 | 0 | 8.91µM
c1ccc(Cn2nnnc2C2CN=C(c3ccccc3)c3ccccc3N2)cc1 (stereo not given) | - | - | - | 0
COc1ccc(-c2ccc3n2Cc2cnnn2-c2ccccc2-3)cc1 | ? | 0 | 0 | 0
Cn1cc(P(=S)(c2ccccc2)c2ccccc2)c2ccccc21 | - | - | - | 0
CCCCn1nnnc1C(c1cccc2ccccc12)N1CCC2(CC1)C(=O)NCN2c1ccccc1 (stereo not given) | 0 | 0 | 0 | 10µM
CN1C(=O)C(=Cc2ccccc2Oc2ccc(Cl)c(F)c2)C(=O)N(C)C1=O | 22.4µM | 0[9.22 µM] | 0 | 0
CCC(C)NC(=O)c1c(N)n(CCCOC)c2nc3ccccc3nc12 (stereo not given) | 25.1µM | 0 | 0 | 0
O=C1NCN(c2ccccc2)C12CCN(C(c1ccccc1OC(F)(F)F)c1nnnn1Cc1ccccc1)CC2 (stereo not given) | 0 | 0 | 0 | 10µM
O=C1NC(=O)C(=Cc2ccccc2Oc2ccc(F)cc2)C(=O)N1 | 0 | 0 | 0 | 0
COCCCn1c(N)c(C(=O)Nc2ccccc2)c2nc3ccccc3nc21 | 0 | 0 | 0 | 0
CCc1cc2c(cc1-c1csc(C/C(N)=N/O)n1)C(C)(C)CCC2(C)C | 22.4µM | 0 | 0 | 0
SMILES | TDP43 rescue | Abeta yeast res | aSyn rescue | FUS yeast rescue
COC(=O)C1=C(c2cccc(OCc3ccccc3)c2)C[C@@H]2CC[C@H]1N2C(=O)NCc1ccc(F)cc1 | 0 | 0 | 0 | ?
COc1ccc(-n2c(/C=C\c3ccccc3F)nc3ccccc3c2=O)c(OC)c1 | 35.5µM | ? | - | ?
CCN(CC)C(=O)c1ccc(NC(=O)CNC(C)c2cccc3ccccc23)cc1 (stereo not given) | 0 | 0 | 0 | 0
Cc1cccc(-n2c(/C=C/c3cccc4ccccc34)nc3ccccc3c2=O)c1 | 35.5µM | 0 | - | 0
c1cc2c(cc1[C@H]1OCC3C1CO[C@@H]3c1ccc3c(c1)OCO3)OCO2 (stereo not given in full) | 11.2µM | 0 | 0 | ?
CC(C)c1ccccc1NC1=NCCCS1 | 0 | 0 | 0 | 0
CCCNc1nc(-c2cc(C(=O)Nc3ccccc3)on2)cc(C(C)C)n1 | 17.8µM | 0 | 12.6µM | 0
COc1ccc(CN2Cc3cnnn3-c3ccccc3C2c2ccccc2)cc1 (stereo not given) | 0 | 0 | 0 | 0
Cc1ccccc1-c1ccc2c(c1)C1c3c(-c4ccccc4)nnn3-c3ccccc3C(=O)N1CC2 (stereo not given) | ? | 0 | 0 | ?
COC(=O)[C@@]1(O)c2c(oc3cccc(O)c3c2=O)C=C[C@H]1O | - | - | - | 0

Screening data as filed in PubChem BioAssay.
